High-throughput results from PubChem BioAssay.
An excerpt weighted towards active compounds, which were near 1.4% of everything screened.
APOBEC3G inh: APOBEC3G (human) deaminase inhibition; 330,000 compounds, 0.28% hits; inhibition, % at 20 µM; recombinant A3G, ssDNA deamination FAM/TAMRA fluorescence; Q9HC16;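 active = inhibition of at least 40% at 20 µM, with no more than 30% in the related APOBEC3A deaminase screen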
Target sequence (Q9HC16 whole entry, looked up): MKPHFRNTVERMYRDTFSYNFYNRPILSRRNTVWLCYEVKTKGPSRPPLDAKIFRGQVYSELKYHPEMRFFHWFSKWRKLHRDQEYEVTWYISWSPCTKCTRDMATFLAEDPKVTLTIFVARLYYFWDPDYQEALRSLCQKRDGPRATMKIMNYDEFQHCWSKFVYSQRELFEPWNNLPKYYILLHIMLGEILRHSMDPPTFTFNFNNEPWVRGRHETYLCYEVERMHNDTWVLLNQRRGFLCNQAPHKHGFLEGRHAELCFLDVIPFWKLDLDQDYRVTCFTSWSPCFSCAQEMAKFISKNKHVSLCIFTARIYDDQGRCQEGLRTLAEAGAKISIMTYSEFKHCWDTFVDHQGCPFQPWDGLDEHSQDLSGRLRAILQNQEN
A3A deaminase: blocks human APOBEC3A ssDNA deamination; P31941; recombinant A3A, FAM/TAMRA ssDNA deamination fluorescence; inhibition, % at 20 µM; 330,000 compounds, 0.41% hits; AID 493011;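 active = at least 40% inhibition at 20 µM here, with at most 30% in a related deaminase screen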
GC-B act: GC-B (human) receptor activation; P20594; HEK293-GC-B cells, CNP EC30, cGMP TR-FRET; 0% at EC30 CNP, 100% saturating CNP; activation, % at 10 µM; 370,000 compounds, 0.11% hits; AID 1920062;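 active = activation at 10 µM reaching about 35% in either raw or pattern-adjusted values, limit read from the data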
FAS-TE inh: inhibitors of human fatty acid synthase thioesterase domain; inhibition, % at 15 µM; 360,000 compounds, 0.67% hits; AID 602261; P49327; recombinant FAS-TE, OMFH fluorogenic substrate, fluorescence endpoint;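 active = compounds whose normalised, plate-corrected inhibition of enzyme fluorescence in the single-dose primary screen is 50% or more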
GC-A act: GC-A (human) enzyme activation; P16066; HEK293 GC-A cells, cGMP TR-FRET, EC30 ANP; 0% at EC30 ANP, 100% saturating ANP; activation, % at 10 µM; 370,000 compounds, 0.14% hits; AID 1671463; in the data active = activation above about 40%
APOBEC3A confirm: confirmation of human APOBEC3A DNA deaminase inhibitors; shares compounds with A3A deaminase; inhibition, % at 20 µM; AID 493151; recombinant A3A, ssDNA deaminase UDG fluorescence assay; 1,400 compounds, 63% hits;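 active = inhibition reaching a set limit, 80% of the first screen's cutoff, at 20 µM in any replicate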
UDG ctr A3A: inhibits UDG, flagging false APOBEC3A inhibitors; UDG counterscreen, FAM/TAMRA uracil oligo fluorescence; 1,000 tested, under 10 active; shares compounds with A3A deaminase; inhibition, % at 20 µM; call rule not given here
Of the large screens only hits and unclear results are named; the others gave an inactive call (follow-up assays come after a bar, where shown).

N#C/C(=C\c1c[nH]c2ccccc12)C(=O)NCC1CCCO1 (stereo not drawn)	A3A deaminase 63.2 | APOBEC3A confirm 63.7 | UDG ctr A3A inactive
CS(=O)(=O)c1ccc(Cl)c(NC(=O)CCCc2nc3ccccc3c(=O)[nH]2)c1	A3A deaminase 40.8 | APOBEC3A confirm inactive
O=C(Nc1nnc(-c2ccc(F)cc2)s1)c1ccco1	none
CCn1c(=O)n(CC)c2cc(NC(=O)C(C)c3ccccc3)c(Br)cc21 (stereo not drawn)	A3A deaminase 54.5 | APOBEC3A confirm inactive
CC(=O)N1CCN(c2ccc(N3CCN(C(C)=O)[C@@H](C)C3)c(C)c2)[C@@H](C)C1	none (no result: APOBEC3G inh, A3A deaminase, FAS-TE inh)
CC(CCN1CCC(C(O)(c2ccccc2)c2ccccc2)CC1)Oc1cccc(Br)c1 (stereo not drawn)	none (no result: APOBEC3G inh, A3A deaminase, FAS-TE inh)
CCOC(=O)C1=C(c2ccccc2)N=c2s/c(=C\c3ccco3)c(=O)n2C1c1cccs1 (stereo not drawn)	A3A deaminase 42.2 | APOBEC3A confirm 18.8 | UDG ctr A3A inactive
COc1ccc(/C=C/c2ccc3ccccc3[n+]2C)cc1OC	A3A deaminase 66 (no result: GC-B act, GC-A act) | APOBEC3A confirm 81 | UDG ctr A3A inactive
CC1(C(O)(C#CC[N+]2(C)CCCCC2)c2ccccc2)CCCC1 (stereo not drawn)	none
COc1ccc(/C=N\NC(=O)CN2CCN(Cc3ccccc3)CC2)cc1OCc1ccccc1	none (no result: APOBEC3G inh, A3A deaminase, FAS-TE inh)
CCC(=O)c1ccc(N2CCN(C(=O)c3ccc(F)cc3)CC2)c(F)c1	none
C/C=C/C(=O)Nc1cccc(C2=NOC3(C2)C[C@@H](C(N)=O)N(C(=O)c2cc([N+](=O)[O-])cc([N+](=O)[O-])c2C)C3)c1 (stereo partly drawn)	none
O=S1(=O)c2c(cccc2N2CCC[C@H]2CO)OCCCN1C1CC1	none (no result: APOBEC3G inh, A3A deaminase, FAS-TE inh)
CC(=O)Nc1ccc(S(=O)(=O)NNC(=O)c2ccc3c(c2)OCO3)cc1	none
Cc1ccc(CN2C(=O)N/C(=C\c3ccc(-c4ccc(C(=O)O)cc4C)o3)C2=O)cc1	A3A deaminase 52.9 | APOBEC3A confirm 31.7 | UDG ctr A3A inactive
O=C(Nc1ccc(F)cc1)OCc1cn(Cc2ccccc2C(F)(F)F)nn1	none (no result: APOBEC3G inh, A3A deaminase, FAS-TE inh)
CSc1ccc(S(=O)(=O)N2CCC(C(=O)NCC3CCCO3)CC2)cc1 (stereo not drawn)	A3A deaminase 62.7 | APOBEC3A confirm 55.9 | UDG ctr A3A inactive
CS(=O)(=O)c1nc(-c2ccc(Br)cc2)n[nH]1	A3A deaminase 41 | APOBEC3A confirm inactive | UDG ctr A3A inactive
C=CCNC(=O)c1ccccc1NC(=O)c1ccccc1N(C)S(C)(=O)=O	A3A deaminase 44 | APOBEC3A confirm inactive
CCc1nc(CNC(=O)c2cc(OC)c(OC)c(OC)c2)no1	A3A deaminase 48 | APOBEC3A confirm 73 | UDG ctr A3A inactive
COc1ccc(-c2ccc(CCC(=O)O)o2)cc1	none
CC(=O)CC[C@H]1CC[C@]2(CCCN(C(=O)C3CCCCC3)C2)O1	none (no result: APOBEC3G inh, A3A deaminase, FAS-TE inh)
C[n+]1ccccc1/C=C/c1ccccc1Cl	A3A deaminase 81 | APOBEC3A confirm 67 | UDG ctr A3A inactive
COc1ccc(C(=O)OCC[N+]2(C)CCOCC2)cc1	A3A deaminase 60.7 | APOBEC3A confirm 72.7 | UDG ctr A3A inactive
Cc1[nH]c2ccccc2c1CC(=O)Nc1ccc(Nc2cccnc2)c(-c2ccc(Cl)c(Cl)c2)c1	none (no result: APOBEC3G inh, A3A deaminase, FAS-TE inh)
O=C(NNC(=O)c1cccc(-n2cccc2)c1)c1ccc(F)cc1	A3A deaminase 41.5 | APOBEC3A confirm 27.9 | UDG ctr A3A inactive
O=C(c1cc2ncc(Br)cn2n1)N1CCN(C(=O)c2ccco2)CC1	A3A deaminase 42 (no result: GC-B act, GC-A act) | APOBEC3A confirm 34 | UDG ctr A3A inactive
CS(=O)(=O)c1ccc(-c2nn[nH]n2)cc1	none
Cc1ccccc1-c1noc(CCC(=O)NCC2CCCO2)n1 (stereo not drawn)	A3A deaminase 44.2 | APOBEC3A confirm inactive
CC1(C)CC(N2CCCC2)=CC(=[N+]2CCCCC2)C1	A3A deaminase 50.8 | APOBEC3A confirm 70.5 | UDG ctr A3A inactive
COC/C=C/C1=CC2=CC(=O)C(C)(OC(=O)c3cnc4ccccc4n3)C(=O)C2=CN1C(CO)CO (stereo not drawn)	none
CCc1ccccc1NC(=O)c1cc2ncc(Br)cn2n1	A3A deaminase 41 | APOBEC3A confirm inactive | UDG ctr A3A inactive
